Laboratory results reported in PubChem BioAssay (NCATS).
“And” between values parts separate entries of the source, which are not always exact repeats. Identical values can stand only once. Records with an inconclusive call do not appear. The source made the active and inactive calls. Unless noted, calls come from the whole dose curve; as a rule, active = well fitted cell-killing curve with a large enough effect; inconclusive = small, poorly fitted or top-dose-only effect, or effect the other way; inactive = flat fitted curve, though single readings scatter.

Test system: not listed separately
Assay: qHTS assay for cell viability of HEK293 cells (AID 743288); note: nearly all actives have a fitted effect of over 50% in size; note: potency is the fitted concentration of half-maximal effect; for max response: % is set by controls: 0 for no effect and ±100 for the full control effect
Details: ATP luminescence (CellTiter-Glo), 18 h; max response: active compounds read low
Outline: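 Parental HEK293 cells were seeded at 2,000 cells/well, rested at least 5 h at 37 C, then exposed to compounds in DMSO for 18 h at 37 C. Viability was read as ATP-dependent luciferase luminescence after 30 min at room temperature.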

Compound	max response	Potency
CCCCCCc1ccc(-c2ccc(C#N)cc2)cc1	-6.02% (inactive)	
Nc1cnn([C@@H]2O[C@H](CO)[C@@H](O)[C@H]2O)c(=O)n1	3.95% (inactive)	
CCCCCCCCOc1ccc(C(=O)O)cc1	8.21% (inactive)	
Oc1c(Cl)cc(Cl)c(Cl)c1Cl	-22.8% (inactive) and -1.71% (inactive)	
CC(C)OCC1CO1 (stereo not given)	-0.12% (inactive)	
C/C(Cl)=C/CCl	-11.4% (inactive)	
CCCCNCC	-3.61% (inactive)	
c1ccc(COCc2ccccc2)cc1	0.589% (inactive)	
Nc1ccc2c(c1)C(=O)c1ccccc1C2=O	-13.3% (inactive) and -4.81% (inactive)	
Cc1ccc(C(=O)O)cc1[N+](=O)[O-]	1.99% (inactive)	
COc1ccc([N+](=O)[O-])cc1N	-2.82% (inactive) and -3.03% (inactive)	
Nc1cc(C(=O)O)c(O)c(S(=O)(=O)O)c1	-1.32% (inactive)	
Oc1ccc2c(c1)OCO2	7.08% (inactive)	
c1ccncc1	1.01% (inactive)	
C/C=C/C=C/C=O	-1.13% (inactive)	
CCN(CC)c1ccc2c(C)cc(=O)oc2c1	-1.15% (inactive)	
c1ccc(SCCSc2ccccc2)cc1	3.66% (inactive)	
CCCCOC(=O)COc1ccc(Cl)cc1Cl	-2.46% (inactive) and -7.81% (inactive)	
CC(=O)OC(C(=O)c1ccccc1)c1ccccc1 (stereo not given)	-11.3% (inactive)	
CCCCCCN	-3.69% (inactive)	
CC(=O)Nc1cccc(C)c1	2.07% (inactive)	
C[C@@H]1CC2(OC(O)[C@]3(C)O[C@H]23)O[C@H]2C[C@@]3(C)[C@@H]4CC[C@H]5C(C)(C)C(O[C@@H]6OC[C@@H](O)[C@H](O)[C@H]6O)CC[C@@]56C[C@@]46CC[C@]3(C)[C@@H]12 (stereo not given in full)		44.7 µM (active)
C=CC1CO1 (stereo not given)	-1.41% (inactive)	
CCOC(=O)C1OC1c1ccccc1 (stereo not given)	-1.14% (inactive)	
COc1ccc(C(=O)Nc2ccccc2)cc1[N+](=O)[O-]	-5.07% (inactive)	

Test system: not listed separately
Assay: qHTS assay for cell viability of the p53RE-bla HCT-116 cell line (AID 743292); note: % is set by controls: 0 for no effect and ±100 for the full control effect; nearly all actives have a fitted effect of over 55% in size
Details: p53RE-bla HCT-116 viability, ATP luminescence, 16 h; series mostly up to 95 µM; activity change, negative = cytotoxicity: at the top concentration
Outline: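 ATP-based luminescence, 16 h compound exposure at 37 C, p53RE-bla HCT-116 cells at 4,000/well.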

Compound	activity change, negative = cytotoxicity	Potency
CCCCCCc1ccc(-c2ccc(C#N)cc2)cc1	-14% (inactive)	
Nc1cnn([C@@H]2O[C@H](CO)[C@@H](O)[C@H]2O)c(=O)n1	-8.55% (inactive)	
CCCCCCCCOc1ccc(C(=O)O)cc1	-9.82% (inactive)	
Oc1c(Cl)cc(Cl)c(Cl)c1Cl		inactive
CC(C)OCC1CO1 (stereo not given)	8% (inactive)	
C/C(Cl)=C/CCl	-1.81% (inactive)	
CCCCNCC	-1.6% (inactive)	
O=c1[nH]ncc2ccccc12	-8.19% (inactive)	
c1ccc(COCc2ccccc2)cc1	1.46% (inactive)	
O=[N+]([O-])c1cccc(I)c1	-6.24% (inactive)	
Nc1ccc2c(c1)C(=O)c1ccccc1C2=O		inactive
c1ccc2c(c1)ccc1ccccc12		inactive
Nc1ccc(N=Nc2ccccc2)c(N)c1	-13.8% (inactive)	
Cc1ccc(C(=O)O)cc1[N+](=O)[O-]	4.61% (inactive)	
COc1ccc([N+](=O)[O-])cc1N		inactive
OCC(CO)(CBr)CBr		inactive
Nc1cc(C(=O)O)c(O)c(S(=O)(=O)O)c1	0.68% (inactive)	
Oc1ccc2c(c1)OCO2	0.216% (inactive)	
c1ccncc1	3.65% (inactive)	
CC(=O)OC1CC(C)OC(C)O1 (stereo not given)		inactive

Compound	activity change, negative = cytotoxicity	Potency
O=C(OCc1ccccc1)c1ccccc1O		inactive
C/C=C/C=C/C=O	8.9% (inactive)	
CCN(CC)c1ccc2c(C)cc(=O)oc2c1	-0.712% (inactive)	
c1c[nH]cn1	-3.24% (inactive)	
c1ccc(SCCSc2ccccc2)cc1	1.3% (inactive)	
O=C(O)/C=C/c1ccc(/C=C/C(=O)O)cc1	-16.4% (inactive)	
CCCCOC(=O)COc1ccc(Cl)cc1Cl		inactive
CC(=O)OC(C(=O)c1ccccc1)c1ccccc1 (stereo not given)	-7.12% (inactive)	
CCCCCCN	2.2% (inactive)	
CC(=O)Nc1cccc(C)c1	0.475% (inactive)	
CCC(Cl)CC(Cl)C(Cl)C(Cl)C(Cl)C(C)Cl (stereo not given)	-15.2% (inactive)	
COc1ccc(C)cc1N	-10% (inactive)	
CCc1ccc(C(c2ccc(CC)cc2)C(Cl)Cl)cc1	-8.56% (inactive)	
C[C@@H]1CC2(OC(O)[C@]3(C)O[C@H]23)O[C@H]2C[C@@]3(C)[C@@H]4CC[C@H]5C(C)(C)C(O[C@@H]6OC[C@@H](O)[C@H](O)[C@H]6O)CC[C@@]56C[C@@]46CC[C@]3(C)[C@@H]12 (stereo not given in full)	-13.4% (inactive)	
O=[N+]([O-])c1ccccc1Nc1ccccc1	3.4% (inactive)	
C=CC1CO1 (stereo not given)	-0.31% (inactive)	
COc1cc(-c2ccc(N=C=O)c(OC)c2)ccc1N=C=O		inactive
CCOC(=O)C1OC1c1ccccc1 (stereo not given)	6.22% (inactive)	
COc1ccc(C(=O)Nc2ccccc2)cc1[N+](=O)[O-]	2.67% (inactive)	

Target: Nuclear receptor subfamily 1 group I member 2 (Rattus norvegicus) (UniProt Q9R1A7)
Assay: qHTS assay for small molecule activators of the rat pregnane X receptor (rPXR) signaling pathway (AID 651751; call rule not given here; note: 0% is about no effect)
Details: rPXR reporter cells, luciferase (One-Glo), 24 h

Sequence of Nuclear receptor subfamily 1 group I member 2 (Rattus norvegicus) (Q9R1A7 whole entry, looked up): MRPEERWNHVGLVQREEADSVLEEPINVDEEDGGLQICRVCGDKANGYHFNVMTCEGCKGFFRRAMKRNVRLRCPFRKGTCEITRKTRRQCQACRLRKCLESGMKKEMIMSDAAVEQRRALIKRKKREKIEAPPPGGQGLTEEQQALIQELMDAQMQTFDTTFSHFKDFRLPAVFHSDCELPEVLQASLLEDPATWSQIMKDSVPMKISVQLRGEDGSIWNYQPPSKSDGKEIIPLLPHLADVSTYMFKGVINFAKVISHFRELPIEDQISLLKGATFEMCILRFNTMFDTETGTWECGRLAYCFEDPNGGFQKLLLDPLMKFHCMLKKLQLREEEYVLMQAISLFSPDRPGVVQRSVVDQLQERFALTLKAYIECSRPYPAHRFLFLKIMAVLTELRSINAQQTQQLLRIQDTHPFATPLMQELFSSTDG

Compound	max response
CCCCCCc1ccc(-c2ccc(C#N)cc2)cc1	-10.6% (inactive)
Nc1cnn([C@@H]2O[C@H](CO)[C@@H](O)[C@H]2O)c(=O)n1	3.54% (inactive)
CCCCCCCCOc1ccc(C(=O)O)cc1	13.3% (inactive)
Oc1c(Cl)cc(Cl)c(Cl)c1Cl	-11.7% (inactive) and -1.19% (inactive)
CC(C)OCC1CO1 (stereo not given)	3.69% (inactive)
C/C(Cl)=C/CCl	-2.47% (inactive)
CCCCNCC	1.14% (inactive)
O=c1[nH]ncc2ccccc12	-3.03% (inactive)
c1ccc(COCc2ccccc2)cc1	4.39% (inactive)
O=[N+]([O-])c1cccc(I)c1	-1.98% (inactive)
c1ccc2c(c1)ccc1ccccc12	-1.82% (inactive) and 1.55% (inactive)
Cc1ccc(C(=O)O)cc1[N+](=O)[O-]	1.55% (inactive)
OCC(CO)(CBr)CBr	4.89% (inactive) and 3.86% (inactive)
Nc1cc(C(=O)O)c(O)c(S(=O)(=O)O)c1	1.39% (inactive)
Oc1ccc2c(c1)OCO2	-0.719% (inactive)
c1ccncc1	3.74% (inactive)

Compound	max response
CC(=O)OC1CC(C)OC(C)O1 (stereo not given)	-2.44% (inactive) and 3.14% (inactive)
O=C(OCc1ccccc1)c1ccccc1O	-3.94% (inactive) and -2.55% (inactive)
C/C=C/C=C/C=O	-0.0021% (inactive)
c1c[nH]cn1	-3.01% (inactive)
O=C(O)/C=C/c1ccc(/C=C/C(=O)O)cc1	0.0892% (inactive)
CCCCOC(=O)COc1ccc(Cl)cc1Cl	-2.3% (inactive) and -1.06% (inactive)
CC(=O)OC(C(=O)c1ccccc1)c1ccccc1 (stereo not given)	1.59% (inactive)
CCCCCCN	-1.94% (inactive)
CC(=O)Nc1cccc(C)c1	-0.307% (inactive)
COc1ccc(C)cc1N	8.96% (inactive)
CCc1ccc(C(c2ccc(CC)cc2)C(Cl)Cl)cc1	1.82% (inactive)
C[C@@H]1CC2(OC(O)[C@]3(C)O[C@H]23)O[C@H]2C[C@@]3(C)[C@@H]4CC[C@H]5C(C)(C)C(O[C@@H]6OC[C@@H](O)[C@H](O)[C@H]6O)CC[C@@]56C[C@@]46CC[C@]3(C)[C@@H]12 (stereo not given in full)	-9.9% (inactive)
O=[N+]([O-])c1ccccc1Nc1ccccc1	-3.61% (inactive)
C=CC1CO1 (stereo not given)	4.12% (inactive)
CCOC(=O)C1OC1c1ccccc1 (stereo not given)	9.31% (inactive)
